Results on eight molecules are retold here after PubChem BioAssay (NCATS).

Several values for one entry are separate records, joined by “and”; a condition that tells them apart may be missing. Equal entries are not always repeated. Unmarked numbers belong to inactive results. Results filed as inconclusive are left out. Activity calls are given as the source filed them. Calls come from the whole dose curve; as a rule, active = well fitted curve in the direction sought with a large enough effect; inconclusive = small, poorly fitted or top-dose-only effect, or another doubt; inactive = no such curve, though single readings can be large; an effect the other way counts as inactive or inconclusive.

For experiment [1], the target named is Guanine nucleotide-binding protein G(i) subunit alpha-1 (Homo sapiens) (UniProt P63096). Description: qHTS Assay for Inhibitors of RGS12 GoLoco Motif Activity (Green Fluorophore) (AID 879).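 Note: 0% = labeled peptide with Gαi1 and full inhibition = labeled peptide alone without protein; negative values mean loss of peptide binding seen as reduced polarization.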 A digest of the protocol: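 Fluorescence polarization assay: 50 nM Gαi1 with 10 nM FITC-labeled RGS12 GoLoco peptide in 10 mM Tris pH 7.5, 150 mM NaCl, 0.1 mM GDP, 0.05% NP40, 10 min at room temperature with compound.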

Experiment [2] has as its target Cytochrome P450 2C9 (Homo sapiens) (UniProt P11712). Description: qHTS Assay for Inhibitors and Substrates of Cytochrome P450 2C9 (AID 883). Note: % is set by controls: 0 for no effect and ±100 for the full control effect; nearly all actives have a fitted effect of over 60% in size. Put shortly: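 Human CYP2C9 (10nM) hydroxylated Luciferin-H (100uM, at its KM) to luciferin in 25mM KPO4. Compound was preincubated 10 min at 37C, then NADPH regeneration started a 60 min reaction at 37C. Luminescence was read after detection reagent, normalized to 57uM sulphaphenazole.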
(In general: Quantitative high-throughput screening tests each substance at several concentrations.)

Experiment [3] deals with Cytochrome P450 3A4 (Homo sapiens) (UniProt P08684). The experiment can be described thus: qHTS Assay for Inhibitors and Substrates of Cytochrome P450 3A4 (AID 884). Note: % is set by controls: 0 for no effect and ±100 for the full control effect; nearly all actives have a fitted effect of over 50% in size. Put shortly: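 20 nM human CYP3A4 with 25 uM Luciferin-PPXE (at KM) in 200 mM KPO4, preincubated 10 min with compound; NADPH regeneration started a 60 min RT reaction. Luciferin detected by luminescence, normalized to 57 uM ketoconazole as full inhibition.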

Experiment [4] can be described thus: Confirmation and Secondary Assay for Modulators of Hemoglobin Beta Chain Splicing at IVS2 654 locus (AID 910).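 Note: per-well total GFP intensity by laser scanning cytometry after 2-day treatment; % of control where 0% means no effect.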 Put shortly: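 HeLa cells stably carrying EGFP interrupted by mutant beta-globin IVS2-654 intron (CMV-driven) were treated with compound for 2 days at 37C; corrected splicing was scored as total peak GFP intensity per well (488 nm excitation, 500-520 nm emission).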

Experiment [5] in a line: Cellular Toxicity (caspase-3) HepG2 (AID 654).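 Note: cells exposed to compound for 16 hours before reading; 0% = DMSO alone and 100% = caspase signal from 100 µM tamoxifen.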 Put shortly: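 HepG2 cells (1500/well) in complete medium were treated with compounds for 16 hr at 37 °C. Caspase-3/7 activity was then read as luminescence from peptide-aminoluciferin cleavage. AC50 came from Hill fits, normalized to DMSO and 100 uM tamoxifen.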
The nature of experiment [6]: Cellular Toxicity (caspase-3) Jurkat (AID 655).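 Note: cells exposed to compound for 16 h at 37 °C before reading.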 The settings on record: Jurkat caspase-3 activation, luminescence; caspase-3 activation: at 92.2 µM (top of the series), DMSO = 0%, tamoxifen = 100%. Put shortly:
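Jurkat cells (5000/well) in complete medium exposed 16 h at 37 C; caspase-3/7 activity read by Caspase-Glo luminescence after 20 min at room temperature. Normalized to DMSO and 100 uM tamoxifen; AC50 from Hill fits.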

Experiment [7] is described as follows: Cellular Toxicity (caspase-3) HUV-EC-C (AID 656). A digest of the protocol:
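HUV-EC-C cells (1000/well) in complete medium, compound-treated 16 h at 37 °C; caspase-3/7 activity read by Caspase-Glo 3/7 luminescence. Normalized to DMSO (basal) and 100 uM tamoxifen (100%); AC50 from Hill-equation concentration-response fits.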

A short description of experiment [8]: Cellular Toxicity (caspase-3) SHSY5Y (AID 657). A digest of the protocol: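 SH-SY5Y human neuroblastoma cells, 1500/well, exposed to compound for 16 hours at 37 °C in complete medium. Caspase-3/7 activity read by Caspase-Glo luminescence after 1 hr at room temperature, normalized to DMSO and 10 uM staurosporine; AC50 from Hill fit.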
The nature of experiment [9]: Cellular Toxicity (caspase-3) BJ (AID 658).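 Note: 0% = DMSO basal and 100% = 10 µM staurosporine.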 Put shortly: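 Luminescent aminoluciferin-substrate cleavage reports caspase 3/7 activity in normal human BJ fibroblasts after 16 hr compound exposure at 37 °C. Normalized to DMSO (basal) and 10 uM staurosporine (100%); AC50 from Hill fit of concentration-response.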
Experiment [10] is described as follows: Cellular Toxicity (caspase-3) Mesangial (AID 660).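 Note: cells exposed to compound for 16 h before the caspase read.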 A digest of the protocol:
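Human renal glomerular mesangial cells (1000/well) were treated with compounds for 16 h at 37 °C in complete medium, then caspase 3/7 activity was read by Caspase-Glo luminescence. Data were normalized to DMSO and 100 uM tamoxifen; AC50 from Hill fits.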

Experiment [11] is described as follows: Cellular Toxicity (caspase-3) SK-N-SH (AID 661).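 Note: 0% = DMSO basal and 100% = 10 µM staurosporine.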 Put shortly: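 SK-N-SH human neuroblastoma cells (1500/well) were treated with compounds for 16 hr at 37 °C in complete medium; caspase 3/7 activity was read by Caspase-Glo luminescence. AC50 came from Hill fits of data normalized to DMSO and 10 uM staurosporine.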
Experiment [12] in a line: Cellular Toxicity (caspase-3) H-4-II-E (AID 663).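 Note: cells exposed to compound for 16 hr before readout.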 The settings on record: H-4-II-E rat hepatoma, scaled: DMSO 0%, 100 µM tamoxifen 100%; at 92.2 µM (top of the series). A digest of the protocol: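 Luminescence from caspase-cleaved aminoluciferin substrate, read 20 min after reagent addition, reports caspase 3/7 activation in rat H-4-II-E cells after 16 hr compound exposure. Normalized to DMSO (basal) and 100 uM tamoxifen (100%); AC50 from Hill fits.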

A short description of experiment [13]: Cellular Toxicity (caspase-3) Hek293 (AID 664).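 Note: cells exposed to compound for 16 h at 37 °C before readout.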 A digest of the protocol:
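HEK293 cells were exposed to compounds in complete medium for 16 hr at 37 °C, then caspase-3/7 activity was read by Caspase-Glo 3/7 luminescence after 20 min at room temperature. Data normalized to DMSO and 100 uM tamoxifen; AC50 from Hill fits.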

Experiment [14] in a line: Cellular Toxicity (caspase-3) N2a (AID 665).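 Note: compound exposure lasted 16 h at 37 °C before readout.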 Put shortly:
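Mouse N2a neuroblastoma cells (1500/well) were treated with compounds for 16 h at 37 °C, then caspase-3/7 activity was read by Caspase-Glo luminescence after 1 h at room temperature. Data were normalized to DMSO and 10 uM staurosporine; AC50 from Hill fits.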

Experiment [15] can be described thus: Cellular Toxicity (caspase-3) NIH 3T3 (AID 666). Put shortly: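 Mouse NIH 3T3 fibroblasts (1000 cells/well) were treated with compound for 16 hr at 37°C in complete medium; caspase-3/7 activity was read by Caspase-Glo luminescence. Normalized to DMSO and 100 uM tamoxifen; AC50 from Hill fits.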
The nature of experiment [16]: Cellular Toxicity (caspase-3) Renal Proximal Tubule (AID 667).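 Note: cells exposed to compound for 16 hours at 37 °C before detection; 0% = DMSO basal and 100% = 10 µM staurosporine.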 A digest of the protocol: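 Freshly isolated primary rat kidney proximal tubule cells, 1000/well, treated 16 hr at 37 °C, then Caspase-Glo 3/7 luminescence after 1 hr. Normalized to DMSO and 10 uM staurosporine; AC50 from Hill fit.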
Experiment [17] deals with Cytochrome P450 3A4 (Homo sapiens) (UniProt P08684). Description: qHTS Assay for Activators of Cytochrome P450 3A4 (AID 885). Note: nearly all actives have a fitted effect of over 65% in size. Put shortly: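 Steps: enzyme/substrate mix dispensed; compound added, 10 min RT; NADPH regeneration solution added, 60 min RT; luciferin detection buffer stops reaction; 20 min later luminescence measured.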
Experiment [18] deals with Cytochrome P450 2D6 (Homo sapiens) (UniProt P10635). Description: qHTS Assay for Inhibitors and Substrates of Cytochrome P450 2D6 (AID 891). Note: nearly all actives have a fitted effect of over 60% in size. Note: potency is the fitted concentration of half-maximal effect. A digest of the protocol: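 Human CYP2D6 (5 nM) with 30 uM Luciferin-ME EGE (at Km) in 100 mM KPO4, compound preincubated 10 min, then NADPH regeneration system for 60 min at room temperature. Luciferin read by luminescence; normalized to 1.43 uM quinidine.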

Experiment [19] concerns the target Cytochrome P450 2C19 (Homo sapiens) (UniProt P33261). Description: qHTS Assay for Inhibitors and Substrates of Cytochrome P450 2C19 (AID 899). Note: % is set by controls: 0 for no effect and ±100 for the full control effect; nearly all actives have a fitted effect of over 60% in size. A digest of the protocol: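 Human CYP2C19 (5nM) with Luciferin-H EGE at 10uM (its KM) in 50mM KPO4 was preincubated with compound for 10 min at 37C. NADPH regeneration started a 60 min 37C reaction. Luciferin was read by luminescence, normalized to 57uM ketoconazole.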

Sequence of Guanine nucleotide-binding protein G(i) subunit alpha-1 (Homo sapiens) (P63096 whole entry, looked up): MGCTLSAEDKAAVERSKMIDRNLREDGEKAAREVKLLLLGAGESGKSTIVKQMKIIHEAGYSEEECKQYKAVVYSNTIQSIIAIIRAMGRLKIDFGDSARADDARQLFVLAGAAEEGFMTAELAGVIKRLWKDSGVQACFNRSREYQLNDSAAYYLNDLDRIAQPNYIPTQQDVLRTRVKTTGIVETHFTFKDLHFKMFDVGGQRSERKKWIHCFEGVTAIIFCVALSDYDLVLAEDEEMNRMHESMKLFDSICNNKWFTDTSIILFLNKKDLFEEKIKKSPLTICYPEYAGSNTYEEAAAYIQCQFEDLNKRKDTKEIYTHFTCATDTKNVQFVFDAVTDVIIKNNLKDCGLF
Sequence of Cytochrome P450 3A4 (Homo sapiens) (P08684 whole entry, looked up): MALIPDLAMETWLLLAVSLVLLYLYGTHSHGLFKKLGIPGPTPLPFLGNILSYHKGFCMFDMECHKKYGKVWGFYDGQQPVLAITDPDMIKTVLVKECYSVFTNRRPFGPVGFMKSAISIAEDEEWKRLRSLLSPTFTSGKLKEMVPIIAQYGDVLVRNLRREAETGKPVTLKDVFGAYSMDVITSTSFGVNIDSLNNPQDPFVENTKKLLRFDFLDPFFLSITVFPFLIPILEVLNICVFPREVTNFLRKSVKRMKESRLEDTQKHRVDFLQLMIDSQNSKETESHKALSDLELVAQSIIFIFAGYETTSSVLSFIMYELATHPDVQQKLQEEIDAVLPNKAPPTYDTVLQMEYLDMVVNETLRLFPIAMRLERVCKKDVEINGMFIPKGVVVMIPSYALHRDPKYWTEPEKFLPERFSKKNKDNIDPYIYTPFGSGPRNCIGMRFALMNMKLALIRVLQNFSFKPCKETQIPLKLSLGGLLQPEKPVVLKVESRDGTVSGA
Sequence of Cytochrome P450 2C9 (Homo sapiens) (P11712 whole entry, looked up): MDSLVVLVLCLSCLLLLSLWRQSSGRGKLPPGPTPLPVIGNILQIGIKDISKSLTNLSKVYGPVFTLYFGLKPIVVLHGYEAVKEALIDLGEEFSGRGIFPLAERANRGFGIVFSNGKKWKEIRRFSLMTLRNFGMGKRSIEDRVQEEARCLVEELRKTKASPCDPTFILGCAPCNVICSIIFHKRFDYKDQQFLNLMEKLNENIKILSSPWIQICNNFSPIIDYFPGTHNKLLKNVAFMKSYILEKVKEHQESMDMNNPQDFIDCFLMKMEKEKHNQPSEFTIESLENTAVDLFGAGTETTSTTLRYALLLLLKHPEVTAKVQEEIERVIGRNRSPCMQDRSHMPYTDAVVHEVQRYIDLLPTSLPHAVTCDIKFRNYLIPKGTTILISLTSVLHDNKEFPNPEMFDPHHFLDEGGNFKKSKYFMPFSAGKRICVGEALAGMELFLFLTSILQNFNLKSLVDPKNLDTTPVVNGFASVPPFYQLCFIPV
Sequence of Cytochrome P450 2C19 (Homo sapiens) (P33261 whole entry, looked up): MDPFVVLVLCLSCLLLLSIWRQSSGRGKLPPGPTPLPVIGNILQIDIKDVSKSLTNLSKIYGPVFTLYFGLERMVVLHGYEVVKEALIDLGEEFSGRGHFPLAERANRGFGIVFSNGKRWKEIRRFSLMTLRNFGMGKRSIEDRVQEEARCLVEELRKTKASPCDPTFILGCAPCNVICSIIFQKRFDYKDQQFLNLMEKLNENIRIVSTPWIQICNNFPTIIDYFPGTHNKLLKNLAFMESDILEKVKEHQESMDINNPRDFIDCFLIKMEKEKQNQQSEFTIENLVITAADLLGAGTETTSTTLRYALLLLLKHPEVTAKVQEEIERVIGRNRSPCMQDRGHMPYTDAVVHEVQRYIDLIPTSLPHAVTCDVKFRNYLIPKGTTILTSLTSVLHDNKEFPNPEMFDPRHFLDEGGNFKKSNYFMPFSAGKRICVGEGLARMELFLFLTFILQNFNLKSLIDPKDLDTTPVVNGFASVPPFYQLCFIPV
Sequence of Cytochrome P450 2D6 (Homo sapiens) (P10635 whole entry, looked up): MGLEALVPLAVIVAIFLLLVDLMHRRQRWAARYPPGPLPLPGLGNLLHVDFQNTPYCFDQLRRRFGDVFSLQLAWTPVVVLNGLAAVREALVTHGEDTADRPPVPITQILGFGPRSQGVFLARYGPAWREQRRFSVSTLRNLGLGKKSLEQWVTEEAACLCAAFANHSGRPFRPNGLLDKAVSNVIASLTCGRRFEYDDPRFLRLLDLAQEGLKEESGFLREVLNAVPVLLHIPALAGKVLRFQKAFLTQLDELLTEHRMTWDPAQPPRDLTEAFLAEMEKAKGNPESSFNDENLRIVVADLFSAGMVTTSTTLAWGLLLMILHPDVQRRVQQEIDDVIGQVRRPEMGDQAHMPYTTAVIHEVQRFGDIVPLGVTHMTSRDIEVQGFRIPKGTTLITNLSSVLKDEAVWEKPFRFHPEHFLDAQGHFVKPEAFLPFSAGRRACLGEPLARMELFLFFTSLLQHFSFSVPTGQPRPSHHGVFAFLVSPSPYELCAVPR

Regarding `O=c1[nH]c2ccccc2n1C1CCN(CCCC(c2ccc(F)cc2)c2ccc(F)cc2)CC1`, the call in [1] and in experiment [4] was inactive. In addition, the Potency entry in [2] and in [3] was “inactive” each time.
In the case of `Oc1ccccc1-c1ccccc1`, the Potency entry in [5], in experiment [8] and in [3] was “inactive” in each case. The caspase-3 activation in [6] was 82.5% (active); in experiment [12], -0.124%. Besides, the molecule was called inactive in [7], in [9], in experiment [10], in [11], in experiment [13] and in [14]. Also, the molecule was classed as inactive in experiment [15] and in [16].
In the case of `Cc1cccc(C)c1NC1=NCCCS1`, the call in [1] and in experiment [4] was inactive.
For the molecule `Oc1cccc2cccnc12`, the Potency entry in experiment [5], in [8] and in [3] was “inactive” throughout. Also, the caspase-3 activation in experiment [6] was 7.85% and 22.6%; in experiment [12], 5.58% and 5.31%. The outcome in experiment [7], in experiment [9], in experiment [11], in experiment [13], in experiment [14] and in [15] was inactive. The outcome in [16] and in experiment [4] was inactive.
With `CCCC(C)(COC(N)=O)COC(=O)NC(C)C` (stereo not drawn), the Potency entry in experiment [5] and in experiment [8] was “inactive” in each case. Besides, the caspase-3 activation in experiment [6] is 1.39%; in experiment [12], 0.766%. Besides, the molecule was called inactive in [7], in experiment [9], in experiment [10], in experiment [11], in experiment [13] and in experiment [14]. Besides, the result in experiment [15], in experiment [16], in [1], in experiment [17] and in experiment [4] was inactive.
Regarding `c1ccc(C2CC2)c(OCC2=NCCN2)c1`, the outcome in experiment [1] was inactive. In [18], the Potency was 5.01 µM (active). Further, the Potency entry in [19] was “inactive”.
`NCC1(CC(=O)O)CCCCC1`: in experiment [1], the result was inactive. The Potency result in experiment [2], in experiment [3], in experiment [18] and in [19] was “inactive” throughout.
Take `NN=C(N)N`: the outcome in [1], in experiment [17] and in experiment [4] was inactive.
